Z-score data for 60 molecules are collected here from PubChem BioAssay AID488969 (Vanderbilt High Throughput Screening Facility, 2010).

Whole data set: some 110,000 compounds, median “z-score” near -0.1, cut for the highest 2% near 2. This is one part of a sample in which the highest values are shown more often than they occur. Active and inactive are the calls of the source.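 How the source made its calls: active means z-score in the third read window above 3 or below -3; inactive means the rest.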

For the assay, the target named is Metabotropic glutamate receptor 8 (Rattus norvegicus) (UniProt P70579). Put plainly: rat mGluR8 modulators via GIRK flux, primary screen, cell-based, thallium flux, HTS (AID 488969). The settings on record: HEK293 rat mGluR8, GIRK (G protein-gated inwardly rectifying potassium channel) thallium flux, FluoZin2; at 10 µM; stronger effect = higher value.
Sequence of Metabotropic glutamate receptor 8 (Rattus norvegicus) (P70579 whole entry, looked up): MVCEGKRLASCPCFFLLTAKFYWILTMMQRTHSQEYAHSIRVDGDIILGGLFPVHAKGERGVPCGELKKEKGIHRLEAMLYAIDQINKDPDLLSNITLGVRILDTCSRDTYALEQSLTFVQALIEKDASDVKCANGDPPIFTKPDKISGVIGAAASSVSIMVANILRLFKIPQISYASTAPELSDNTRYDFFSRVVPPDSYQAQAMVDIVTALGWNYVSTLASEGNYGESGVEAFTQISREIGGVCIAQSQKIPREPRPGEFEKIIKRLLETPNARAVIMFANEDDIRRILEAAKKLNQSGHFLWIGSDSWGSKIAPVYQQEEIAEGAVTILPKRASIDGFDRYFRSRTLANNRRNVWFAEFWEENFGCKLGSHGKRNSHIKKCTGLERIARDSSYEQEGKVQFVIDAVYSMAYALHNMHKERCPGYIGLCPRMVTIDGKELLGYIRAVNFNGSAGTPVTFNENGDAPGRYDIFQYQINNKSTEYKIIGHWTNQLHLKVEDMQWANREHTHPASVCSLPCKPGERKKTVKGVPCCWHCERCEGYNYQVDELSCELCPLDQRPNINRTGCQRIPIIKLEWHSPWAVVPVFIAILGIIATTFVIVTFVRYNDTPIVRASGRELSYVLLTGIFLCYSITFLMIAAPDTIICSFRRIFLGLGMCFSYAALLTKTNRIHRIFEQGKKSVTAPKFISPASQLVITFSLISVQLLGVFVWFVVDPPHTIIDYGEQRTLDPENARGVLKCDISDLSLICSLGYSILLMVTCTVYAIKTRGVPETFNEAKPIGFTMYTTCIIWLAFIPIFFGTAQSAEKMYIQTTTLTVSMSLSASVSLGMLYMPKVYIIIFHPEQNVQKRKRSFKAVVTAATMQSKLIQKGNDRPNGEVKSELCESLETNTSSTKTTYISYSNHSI
With `CCS(=O)(=O)N1CCC(C(=O)N2CCC3(CC2)OCCO3)CC1`, the z-score was found to be 0.00257.
As for `Cc1ccc(C)c(C2(O)CC(C)N(C)CC2C)c1` (stereo not given), the figure is 0.0958.
Take `O=C(CN1C(=O)CN=C(c2ccccc2)c2ccccc21)NCc1ccco1`: the z-score was -0.206.
As for `CCCCn1c(O)c(C(CC)=NCc2cc(OC)cc(OC)c2)c(=O)[nH]c1=O`, the z-score worked out at -0.703.
As for `O=c1[nH]c(=O)n(Cc2ccccc2)c(O)c1C=Nc1ccc(CN2CCOCC2)cc1`, the z-score was -0.0494.
Molecule `COc1ccccc1C1=NCc2nnc(C)n2-c2ccc(Cl)cc21` came in with a z-score of 0.478.
`N#Cc1cc2c(nc1SCC(=O)Nc1cc(Cl)ccc1Cl)C1CCN2CC1` showed a z-score of -1.88.
`Cc1ccc(N(C)C(=O)Oc2ccc(C(=O)c3ccc(Cl)cc3)cc2)cc1` yielded a z-score of 0.23.
`CCCCn1c(C)c(C(=O)O)c2cc(OC)ccc21` yielded a z-score of -0.364.
In turn, `Nc1c(C(=O)OCc2ccccc2)c2nc3ccccc3nc2n1Cc1cccs1` showed a z-score of 0.248.
The molecule `Cn1cccc1CNCCc1ccc(F)cc1` displayed a z-score of -0.24.
As to `CC12CCCCC1=[N+]([O-])CN2O` (stereo not given), the z-score is 0.377.
Under `COc1cc(C2NCc3ccccc3-n3cccc32)ccc1O` (stereo not given) stands 1.55.
Regarding `CCCNS(=O)(=O)c1ccc(OCC(=O)N2CCN(Cc3ccc4c(c3)OCO4)CC2)cc1`, the z-score is -0.266.
`CCS(=O)(=O)N1CCCC(C(=O)N2CCC3(CC2)OCCO3)C1` (stereo not given): the z-score was 0.0065.
Consider `O=C(Nc1ccc(Cl)cc1)Nc1nccs1`, for which the z-score was 8.34 (active).
As for `Cc1cc(C)c(-n2c(O)c(/C=N/N3CCCCC3c3cccnc3)c(=O)[nH]c2=O)c(C)c1` (stereo not given), the z-score was -0.531.
As for `CC(C)CN(CC(C)C)c1ccc(C=C2C(=O)NC(=S)NC2=O)cc1[N+](=O)[O-]`, the figure is 2.35.
Regarding `COCCn1c(-c2ccccc2)cc(C(=O)O)c1C`, the z-score came out at 2.06.
As for `CN1CCC(N(C)c2nc(-c3ccc([N+](=O)[O-])cc3)nc3ccccc23)CC1`, the figure is 0.562; as for `CCc1ccc(N2C(=O)NC(=O)C(Cc3ccc(OC)cc3OC)C2=O)cc1` (stereo not given), -0.562; as for `Oc1ccc(C2NCc3ccccc3-n3cccc32)cc1Cl` (stereo not given), 1.68.
Molecule `CON(C)C(=O)Nc1ccc(Cl)cc1` registered a z-score of 0.516.
In turn, `CCCCCn1c(=O)c(C(=O)Nc2c(C)n(C)n(-c3ccccc3)c2=O)c(O)c2ccccc21` showed a z-score of -0.252.
On to `CCOC(=O)C1=C(NC(=S)NC(=O)c2ccccc2)c2ccccc2CC12CCCC2`, for which the z-score was 2.46.
In the case of `CCCC(=O)Nc1cc(C(=O)N2CCC3(CC2)OCCO3)ccc1S(=O)(=O)c1ccc(C)cc1`, the z-score was found to be -0.0584.
Turning to `C=C1N2CCC(CC2)C1(O)c1ccc(C)cc1` (stereo not given), the z-score was -0.123.
In the case of `CCN1CCN(CC(=O)c2c(C)n(Cc3ccccc3)c3ccc(OC)cc23)CC1`, the z-score was 0.191.
`CC(C)CC(=O)NC(Oc1ccc(Cl)cc1)C(Cl)(Cl)Cl` (stereo not given) registered a z-score of -0.379.
`O=P(OCC(F)(F)C(F)F)(N1CCCCC1)N1CCCCC1` came in with a z-score of -0.0155.
In the case of `Cc1nn(C2CCOC(C)(C)C2)c2c1C(c1ccc(OC(C)C)cc1)SCC(=O)N2` (stereo not given), the z-score was -0.843.
As for `Cc1ccc2nc(N3CCC(C(=O)N4CCC5(CC4)OCCO5)CC3)sc2c1`, the z-score was 4.28 (active).
For `O=C1C2CCCN2C(c2ccc(Cl)cc2)N1c1ccccn1` (stereo not given), the z-score is 2.77.
`CC/C(=N\Nc1ccccc1)c1c(O)n(C)c(=O)n(C)c1=O` returned a z-score of -0.0457.
Turning to `O=C(COC(=O)Cc1ccccc1)NC12CC3CC(CC(C3)C1)C2`, the z-score is -0.0902.
Molecule `c1ccc(CCNCc2ccccc2)cc1` displayed a z-score of -0.78.
`Cn1cccc1/C=C1/C(=O)NC(=O)N(Cc2ccccc2)C1=O`: the z-score turned out to be -0.709.
`O=c1[nH]c2ccccc2c(=O)n1-c1cccc(Cl)c1` registered a z-score of -0.0839.
Molecule `COc1cccc(-n2c(O)c(C=NCc3ccc4c(c3)OCO4)c(=O)[nH]c2=O)c1` showed a z-score of -0.566.
As for `O=C1C2CCCN2C(c2ccc(Cl)c(Cl)c2)N1c1ccccn1` (stereo not given), the figure is -0.0899; as for `CCOC(=O)C(O)(c1ccc(N(CC)S(=O)(=O)c2ccc(C)cc2)cc1)C(F)(F)F` (stereo not given), 2.37.
In turn, `O=C(O)C1(c2ccc(Cl)cc2)CCC1` displayed a z-score of -0.279.
Turning to `CC(C)Oc1cc(-n2c(=S)[nH]c3ccccc3c2=O)c(Cl)cc1Cl`, the z-score was 12.9 (active).
Under `CCN1C(=O)C(=C/C=C/c2ccco2)C(=O)N(CC)C1=S` stands -0.628; under `CCOc1ccc(CC2C(=O)NC(=O)N(c3ccc(CC)cc3)C2=O)cc1` (stereo not given), -0.531.
For the molecule `Cn1cccc1CNCCc1ccccc1`, the z-score was 6.88 (active).
As for `Cc1cc(C=C2C(=O)N(C)C(=S)N(C)C2=O)c(C)n1C1CCCCC1`, the figure is -0.45; as for `CN1CCC(N(C)c2nc(-c3ccccc3)nc3ccccc23)CC1`, 0.199.
The molecule `c1ccc2c(CCNCc3ccc4c(c3)OCO4)c[nH]c2c1` returned a z-score of 2.19.
With `CNC(=O)OCCc1nccn1C`, the z-score was 3.02 (active).
In turn, `O=C(COc1ccccc1)c1cn(Cc2ccccc2)c2ccccc12` displayed a z-score of -0.418.
As for `CC(=O)OC1C2CCC1C(N1CCCC1)CC2` (stereo not given), the figure is -0.278.
`COC(=NC1CCCCC1)C(O)c1c[nH]c2ccccc12` (stereo not given) came in with a z-score of -0.119.
In the case of `Cc1nn(Cc2ccccc2)c(C)c1C=C1C(=O)NC(=O)NC1=O`, the z-score was 2.1.
As for `COc1ccc(CC2C(=O)NC(=O)N(c3ccccc3)C2=O)c(OC)c1` (stereo not given), the figure is 0.821.
As for `COc1ccc(C2NCc3ccccc3-n3cccc32)cc1` (stereo not given), the figure is 2.1.
For `O=[N+]([O-])c1ccc(C2[C@H]3C(c4ccccc4)=NC4(CCCCC4)N23)cc1` (stereo not given in full), the z-score is -0.0546.
On to `O=c1c(C=NCc2cccs2)c(O)n(C2CCCCC2)c(=O)n1C1CCCCC1`, for which the z-score amounted to -0.421.
Molecule `Cn1cc(C(=O)Cc2ccccc2)c2ccccc21` showed a z-score of 0.166.
Regarding `CCOC(=O)c1sc(/N=C/c2c(O)n(-c3cccc(C)c3)c(=O)[nH]c2=O)c(C#N)c1C`, the z-score was -0.627.
